Tests used:
Test in all cases: PBM binding z-score (relative to random genomic background probes); higher = stronger binding; sequences stand for … in GC…GCGATTGACAGCGTAGAATGAAGG
[1] = test system: PPARg:RXRa DBDmut IVT, anti-RXR (DBD mutation: RXRa K156A/R161A, NR concentration 270 nM, RXRa partner concentration 90 nM)
Method in brief: (§1)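 Ligand-free nuclear receptor dimers were applied to custom Agilent 4×180K protein-binding microarrays whose double-stranded probes carried direct-repeat seeds, single-nucleotide variants, half-site ablations and random human genomic background sequences in 34-nt variable regions. Incubation lasted 1 h. Binding z-scores were computed against the random background probes from regression-normalized fluorescence.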

[2] = test system: PPARg:RXRa IVT, anti-PPARg (NR concentration 270 nM, RXRa partner concentration 90 nM)
Method in brief: as §1

[3] = test system: PPARg DBDmut:RXRa IVT, anti-PPARg (DBD mutation: PPARg1 K132A/R137A, NR concentration 270 nM, RXRa partner concentration 90 nM)
Method in brief: as §1

[4] = test system: PPARg DBDmut IVT, anti-PPARg (DBD mutation: PPARg1 K132A/R137A, NR concentration 270 nM)
Method in brief: as §1

[5] = test system: PPARg homodimer (NR concentration 180 nM)
Method in brief: as §1

[6] = test system: PXR:RXRa (NR concentration 270 nM, RXRa partner concentration 90 nM)
Method in brief: as §1

[7] = test system: PXR homodimer (NR concentration 270 nM)
Method in brief: as §1

[8] = test system: RARa:RXR (NR concentration 270 nM, RXRa partner concentration 90 nM)
Method in brief: as §1

[9] = test system: RARa homodimer (NR concentration 270 nM)
Method in brief: as §1

[10] = test system: RARb:RXRa (NR concentration 270 nM, RXRa partner concentration 90 nM)
Method in brief: as §1

[11] = test system: RARb homodimer (NR concentration 270 nM)
Method in brief: as §1

[12] = test system: RARg:RXRa (NR concentration 270 nM, RXRa partner concentration 90 nM)
Method in brief: as §1

[13] = test system: RARg homodimer (NR concentration 270 nM)
Method in brief: as §1

[14] = test system: RXRa DBDmut IVT, anti-RXR (DBD mutation: RXRa K156A/R161A, NR concentration 90 nM)
Method in brief: as §1

[15] = test system: RXRa homodimer (NR concentration 180 nM)
Method in brief: as §1

[16] = test system: THRa:RXRa (NR concentration 90 nM, RXRa partner concentration 90 nM)
Method in brief: as §1

[17] = test system: THRa homodimer (NR concentration 90 nM)
Method in brief: as §1

[18] = test system: VDR:RXRa (NR concentration 270 nM, RXRa partner concentration 90 nM)
Method in brief: as §1

[19] = test system: VDR homodimer (NR concentration 270 nM)
Method in brief: as §1

Sequence	PBM binding z-score [1]	PBM binding z-score [2]	PBM binding z-score [3]	PBM binding z-score [4]	PBM binding z-score [5]	PBM binding z-score [6]	PBM binding z-score [7]	PBM binding z-score [8]	PBM binding z-score [9]	PBM binding z-score [10]	PBM binding z-score [11]	PBM binding z-score [12]	PBM binding z-score [13]	PBM binding z-score [14]	PBM binding z-score [15]	PBM binding z-score [16]	PBM binding z-score [17]	PBM binding z-score [18]	PBM binding z-score [19]
AGTCAAAGTTCACTAGGTAACGTAGGATTCAGCT	2.76	4.99	0.535	0.509	2.04	3.89	2.85	2.82	0.778	4.83	3.85	4.87	5.63	4.05	3.74	1.98	0.256	3.71	3.59
ATACCAAGGTGATCGTGAGGTCGTTGCTACTAAC	0.566	1.52	0.602	0.38	0.741	3.18	1.05	1.91	0.0838	1.5	1.88	2.03	0.891	0.967	1.56	3.25	2.43	3.4	3.33
ATATATAGGTTAAGGGTCATTCAGGTTGGTTCGC	7.29	7.49	2.46	2.9	4.36	5.67	3.53	6.57	3.52	3.92	4.27	4.98	4.04	2.17	6.8	3.86	2.03	6.11	4.9
CATACAGGGTCAGCTAGTCCAGAGTAGGGACGGC	1.14	2.25	0.656	0.108	1.92	2.36	-0.00687	2.91	0.913	3.94	2.88	4.26	4.24	1.65	4.04	2.86	0.757	4.36	1.68
AGTCAAAGTTCAGGACGAGGTAACGTGAAGCACG	-0.189	2.06	0.679	0.0315	1.48	2.72	0.947	2.65	1.04	4.51	1.95	4.86	4.39	2.8	3.03	3.97	1.65	3.16	1.62
CCGAGTCGGTTATGGGGCATTCAGGCAACGGTGA	0.293	0.608	-1.56	-1.49	0.196	-0.541	-0.48	-0.567	-0.241	0.404	0.462	-0.0743	-0.117	-0.648	-0.27	0.224	-0.00692	-0.358	0.0226
AGTCAAAGATCATCTAGGTAACGTAAGATATGCT	0.742	2.23	0.348	0.62	-0.382	-0.211	-0.246	0.277	0.136	0.0858	-0.47	0.163	0.343	-0.336	0.746	1.07	-0.24	0.0146	-0.621
CCGACTGGGGCAAGGTGACCATAACGCACAGCCA	2.69	3.79	-0.323	-0.812	0.0642	-0.346	-0.578	-0.0197	-0.0269	1.14	1.11	0.469	0.934	-0.745	0.419	0.718	0.18	-0.586	-0.459
TTCCCAAGGTGAAGGTCGTTGATCCCTCTGTAGA	0.771	2.06	-0.218	-0.23	1.17	1.5	0.155	1.78	-0.438	2.2	1.87	1.35	1.04	-0.0232	1.74	2.52	1.11	1.22	0.952
CCTAGTTGGTTAAGGTCACACACGCTATAGGTAC	1.64	2.5	1.48	1.66	3.91	4.46	4.13	4.85	2.51	4.24	4.5	4.48	4.33	2.36	4.63	4.64	6.15	4.4	4.12
ATATGTAGGTTACATCCGGGTCAGTCAGGCTATG	7.52	7.34	2.22	1.82	1.39	2.01	0.364	2.42	0.784	1.96	2.61	3.29	1.88	0.541	2.01	3.19	1.66	2.62	1.45
TAGCCTACGTCATTCAGGGGCCAGTATAGAAAGC	-0.459	-0.0447	0.682	0.371	0.00959	-0.22	-0.62	-0.258	-0.456	0.27	0.534	0.54	0.097	-0.122	0.286	0.215	-0.39	-0.219	-0.343
CTCGAAAGGTCGGTGGAGGTGAGTATACGGATAA	0.0934	0.827	1.01	-0.175	1.03	2.39	-0.0117	2.63	0.0288	2.89	2.57	2.73	2.83	0.607	2.32	4.27	0.235	1.79	0.546
TGACAAAGTTCAAAGGTAACGTAAGTATCCACAC	-0.278	2.4	1.51	0.842	2.31	5.44	2.44	6.2	1.36	5.01	3.83	6.01	5.91	4.38	6.68	3.36	-0.0359	5.25	4.23
CATACTGGGTCAGCTAGGCCAGAGTAGGGACGGC	4.6	5.45	0.321	0.266	0.468	0.34	-0.327	0.776	-0.0823	3.04	2.13	2.65	3.42	-0.42	1.39	1.53	0.0605	1.19	-0.0161
CGAACTAGGTCAAGGATAGTGAATCTCCGCACGC	8.31	8.31	3.8	1.33	2.41	0.863	-0.425	1.96	0.921	3.73	3.08	3.74	4.44	1.47	2.58	2.67	1.35	1.19	0.279

— the supplement of paper PMC6555819
